Inconclusive results are not listed. Where a call stands in place of a potency, no number is given. Activity calls are given as the source filed them. Unless noted, calls follow the shape of the dose curve; as a rule, active = well fitted curve in the direction sought with a large enough effect; inconclusive = small, poorly fitted or top-dose-only effect, or another doubt; inactive = no such curve, though single readings can be large; an effect the other way counts as inactive or inconclusive.
Tests used:
[1] = target: D(1A) dopamine receptor (Homo sapiens) (UniProt P21728); experiment: HTS Assay for Allosteric Agonists of the Human D1 Dopamine Receptor: Primary Screen for Potentiators (AID 488982)
Chain of D(1A) dopamine receptor (Homo sapiens) (P21728 whole entry, looked up): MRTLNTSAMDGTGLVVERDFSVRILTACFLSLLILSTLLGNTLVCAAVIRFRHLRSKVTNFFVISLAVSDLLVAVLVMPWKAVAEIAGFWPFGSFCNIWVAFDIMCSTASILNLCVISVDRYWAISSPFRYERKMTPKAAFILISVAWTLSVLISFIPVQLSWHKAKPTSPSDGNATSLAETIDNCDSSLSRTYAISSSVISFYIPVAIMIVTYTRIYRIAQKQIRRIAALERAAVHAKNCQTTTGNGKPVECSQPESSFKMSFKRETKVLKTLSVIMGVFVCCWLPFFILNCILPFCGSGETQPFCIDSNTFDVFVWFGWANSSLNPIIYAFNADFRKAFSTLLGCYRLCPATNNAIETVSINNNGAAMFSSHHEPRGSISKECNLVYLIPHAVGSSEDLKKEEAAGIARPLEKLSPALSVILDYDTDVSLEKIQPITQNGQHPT
Summary of the method: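 Tetracycline-induced HEK293 T-REx cells force-coupled to calcium signalling were incubated overnight at 30 C and dye-loaded at room temperature. Calcium flux over 180 s after compound addition flagged agonists; a further 180 s read after EC20 dopamine flagged potentiators.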

[2] = Validation screen for small molecules that induce genotoxicity in human embryonic kidney (HEK293T) cells expressing luciferase-tagged ELG1 (AID 493106)
Summary of the method: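 Cells were dispensed at 2,000 per well, then 23 nL compound or DMSO was pinned in. After 16 hr at 37 °C and 5% CO2, ONE-Glo reagent was added. Luciferase activity was measured following 30 min at room temperature.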

[3] = qHTS for Inhibitors of Cell Surface uPA Generation: Validation Assay (AID 493164);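 also: RAW 264.7 macrophage cells exposed to compound for 18 h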
Summary of the method: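 ATP-Lite luminescence read-out: ATP remains high when uPA activity-dependent LF translocation into the cytoplasm is blocked. RAW 264.7 cells, 18 h compound exposure at 37 C; 7-point titration, 2.45 nM to 38.3 uM final.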

[4] = target: Galactokinase (Homo sapiens) (UniProt P51570); experiment: qHTS Validation Assay for Inhibitors of Human Galactokinase (GALK) (AID 493189)
Chain of Galactokinase (Homo sapiens) (P51570 whole entry, looked up): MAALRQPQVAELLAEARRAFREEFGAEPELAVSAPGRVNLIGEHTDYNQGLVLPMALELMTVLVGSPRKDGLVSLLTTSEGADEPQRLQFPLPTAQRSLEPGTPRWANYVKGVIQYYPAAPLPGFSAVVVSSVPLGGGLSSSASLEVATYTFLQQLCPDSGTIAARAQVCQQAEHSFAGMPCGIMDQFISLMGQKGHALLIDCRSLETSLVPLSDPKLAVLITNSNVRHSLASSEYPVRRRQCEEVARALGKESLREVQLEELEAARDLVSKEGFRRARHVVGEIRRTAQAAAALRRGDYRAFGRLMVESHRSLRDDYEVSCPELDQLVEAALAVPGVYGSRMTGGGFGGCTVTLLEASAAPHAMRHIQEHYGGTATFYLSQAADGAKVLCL
Summary of the method: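 Enzyme activity is inferred from ATP consumption: human GALK phosphorylates galactose (100 uM) using 35 uM ATP for 1 h at room temperature, and luciferase-based Kinase-Glo Plus reports unconsumed ATP.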

[5] = Validation screen for small molecules that induce DNA re-replication in SW480 colon adenocarcinoma cells (AID 504364)
Summary of the method: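 Image-based qHTS: compounds were incubated with SW480 cells for 48 hr, nuclei stained with Hoechst, and per-nucleus fluorescence intensity scanned to flag cells with excess DNA content.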

[6] = target: Peptidyl-prolyl cis-trans isomerase NIMA-interacting 1 (Homo sapiens) (UniProt Q13526); experiment: qHTS Validation Assay to Find Inhibitors of Pin1 (AID 504536; active = well fitted inhibition curve with a large enough effect in the polarisation, with a control signal flat, not every such curve was filed as active; the % refers to the polarisation)
Chain of Peptidyl-prolyl cis-trans isomerase NIMA-interacting 1 (Homo sapiens) (Q13526 whole entry, looked up): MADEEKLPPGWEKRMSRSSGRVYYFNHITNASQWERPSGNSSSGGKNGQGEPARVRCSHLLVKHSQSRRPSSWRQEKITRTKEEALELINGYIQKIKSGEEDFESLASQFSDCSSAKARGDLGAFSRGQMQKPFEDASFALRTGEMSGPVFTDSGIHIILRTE
Summary of the method: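 Fluorescence polarization competition: compounds (titration) displace HiFluor-488-labeled Pin1-1b peptide from Pin1 (0.3 uM final) in pH 7.5 HEPES buffer with DTT, 10 min at room temperature; %Activity normalized to no-enzyme wells, curves fitted.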

[7] = target: Phosphoglycerate kinase, glycosomal (Trypanosoma brucei brucei) (UniProt P07378); experiment: qHTS Validation Assay to Find Inhibitors of Phosphoglycerate Kinase (AID 504547)
Chain of Phosphoglycerate kinase, glycosomal (Trypanosoma brucei brucei) (P07378 whole entry, looked up): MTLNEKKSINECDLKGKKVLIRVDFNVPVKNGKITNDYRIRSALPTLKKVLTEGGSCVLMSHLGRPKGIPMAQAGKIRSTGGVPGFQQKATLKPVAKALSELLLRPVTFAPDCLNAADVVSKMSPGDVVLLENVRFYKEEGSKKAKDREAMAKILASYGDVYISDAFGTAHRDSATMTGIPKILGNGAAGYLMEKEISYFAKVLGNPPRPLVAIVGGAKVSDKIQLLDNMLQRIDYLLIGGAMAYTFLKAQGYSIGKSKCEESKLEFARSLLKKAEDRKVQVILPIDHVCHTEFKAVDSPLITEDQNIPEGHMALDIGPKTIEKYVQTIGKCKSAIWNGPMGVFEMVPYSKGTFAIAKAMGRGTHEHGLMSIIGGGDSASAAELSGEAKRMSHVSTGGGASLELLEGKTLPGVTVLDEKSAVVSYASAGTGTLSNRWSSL
Summary of the method: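 In TEA buffer (100mM, pH 7.6) containing 5mM MgCl2 and 0.01% Tween-20, the GAPDH-coupled PGK reaction proceeded for 60 minutes at room temperature before a single luminescence reading using Kinase-Glo Plus.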

[8] = target: phosphoglycerate mutase (Leishmania major) (UniProt Q4Q090); experiment: qHTS Validation Assay to Find Inhibitors of Phosphoglycerate Mutase (AID 504548); also: series mostly up to about 58 µM
Chain of phosphoglycerate mutase (Leishmania major) (Q4Q090 1-553): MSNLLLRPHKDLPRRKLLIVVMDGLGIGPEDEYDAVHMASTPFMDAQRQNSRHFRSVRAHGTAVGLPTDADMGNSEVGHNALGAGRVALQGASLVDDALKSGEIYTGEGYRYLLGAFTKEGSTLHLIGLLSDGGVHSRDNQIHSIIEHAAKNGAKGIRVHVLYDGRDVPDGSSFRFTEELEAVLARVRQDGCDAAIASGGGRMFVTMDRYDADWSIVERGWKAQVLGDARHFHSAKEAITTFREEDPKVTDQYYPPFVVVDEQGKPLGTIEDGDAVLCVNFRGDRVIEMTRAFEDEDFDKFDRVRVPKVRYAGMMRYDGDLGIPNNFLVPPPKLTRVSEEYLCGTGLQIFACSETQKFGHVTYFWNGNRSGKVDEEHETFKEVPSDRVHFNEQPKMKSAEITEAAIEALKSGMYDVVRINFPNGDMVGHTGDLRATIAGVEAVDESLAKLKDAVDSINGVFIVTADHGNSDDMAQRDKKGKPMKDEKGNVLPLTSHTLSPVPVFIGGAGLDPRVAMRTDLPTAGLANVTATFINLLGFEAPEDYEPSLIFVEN
Summary of the method: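 Lm PGAM at 1.25 nM final with substrate in 100 mM TEA pH 7.6, 5 mM MgCl2, 0.01% Tween-20; 45 min at room temperature. Kinase-GloPlus added, 10 min, end-point luminescence read.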

[9] = target: Ubiquitin carboxyl-terminal hydrolase 1 (Homo sapiens) (UniProt O94782); experiment: Inhibitors of USP1/UAF1: Pilot qHTS (AID 504865); also: nearly all actives have a fitted effect of over 35% in size; also: potency is read from the fitted curve at half-maximal effect
Chain of Ubiquitin carboxyl-terminal hydrolase 1 (Homo sapiens) (O94782 whole entry, looked up): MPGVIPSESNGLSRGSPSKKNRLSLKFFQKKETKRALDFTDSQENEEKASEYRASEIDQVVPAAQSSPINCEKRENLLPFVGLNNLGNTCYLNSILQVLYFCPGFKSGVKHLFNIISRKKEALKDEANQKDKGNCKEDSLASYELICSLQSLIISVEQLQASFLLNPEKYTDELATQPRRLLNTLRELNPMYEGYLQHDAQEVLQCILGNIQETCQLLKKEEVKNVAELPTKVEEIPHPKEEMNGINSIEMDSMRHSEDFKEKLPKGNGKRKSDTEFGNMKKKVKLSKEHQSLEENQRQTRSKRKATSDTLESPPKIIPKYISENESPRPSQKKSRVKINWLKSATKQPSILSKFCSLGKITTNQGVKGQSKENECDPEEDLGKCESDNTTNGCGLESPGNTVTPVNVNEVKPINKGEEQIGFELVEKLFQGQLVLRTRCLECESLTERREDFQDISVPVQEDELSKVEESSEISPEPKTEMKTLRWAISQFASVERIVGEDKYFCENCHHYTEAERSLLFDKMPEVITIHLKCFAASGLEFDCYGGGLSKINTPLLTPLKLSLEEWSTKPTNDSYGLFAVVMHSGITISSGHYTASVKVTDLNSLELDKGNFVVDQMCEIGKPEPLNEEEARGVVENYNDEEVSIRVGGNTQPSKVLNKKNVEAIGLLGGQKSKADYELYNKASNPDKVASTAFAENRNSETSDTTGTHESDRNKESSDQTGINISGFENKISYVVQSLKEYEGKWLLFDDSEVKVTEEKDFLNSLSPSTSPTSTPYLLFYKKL
Summary of the method: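 Enzyme-free wells gave the negative control, while test wells held 1nM USP1/UAF1 preincubated with compound for 15 min at room temperature. Ub-Rho at 150nM final started the reaction, and fluorescence at 480/540 nm was recorded kinetically.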

[10] = qHTS for Inhibitors of ATXN expression: Validation (AID 588378); also: series mostly up to about 57 µM; nearly all actives have a fitted effect of over 75% in size
Summary of the method: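 After a 2 h attachment and 24 h compound incubation, HEK293-ATXN2-FFLuc wells are read for fluorescence at 405 nm excitation/525 nm emission as a viability measure, then for Bright-Glo luminescence reflecting ATXN2 expression.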

[11] = target: DNA dC->dU-editing enzyme APOBEC-3G (Homo sapiens) (UniProt Q9HC16); experiment: qHTS for inhibitors of Vif-A3G interactions: Validation (AID 588379)
Chain of DNA dC->dU-editing enzyme APOBEC-3G (Homo sapiens) (Q9HC16 whole entry, looked up): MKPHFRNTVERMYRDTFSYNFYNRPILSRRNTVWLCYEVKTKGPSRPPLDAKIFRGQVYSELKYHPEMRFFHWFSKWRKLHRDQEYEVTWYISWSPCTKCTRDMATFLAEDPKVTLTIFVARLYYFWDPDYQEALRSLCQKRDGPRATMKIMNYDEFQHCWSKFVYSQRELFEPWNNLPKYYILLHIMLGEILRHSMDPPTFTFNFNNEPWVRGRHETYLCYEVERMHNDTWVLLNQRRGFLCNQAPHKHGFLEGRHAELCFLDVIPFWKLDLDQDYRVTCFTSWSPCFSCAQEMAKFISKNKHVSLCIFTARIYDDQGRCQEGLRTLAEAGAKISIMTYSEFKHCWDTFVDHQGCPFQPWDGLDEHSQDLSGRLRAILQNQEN
Summary of the method: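 Yellow fluorescence (Ex 488, Em 500-530) of Vif-coexpressing HeLa A3G-eYFP cells, scanned by Acumen cytometer, reports blocked A3G degradation. Cells plated at 700/well overnight at 37 deg C before compound addition, then a further overnight compound incubation at 37 deg C.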

[12] = target: ATP-dependent 6-phosphofructokinase (Trypanosoma brucei brucei) (UniProt O15648); experiment: qHTS Assay to Find Inhibitors of T. brucei phosphofructokinase: hit validation (AID 492961);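 also: luminescence reports ADP formed as PFK phosphorylates fructose-6-phosphate with ATP; series mostly up to about 51 µM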
Chain of ATP-dependent 6-phosphofructokinase (Trypanosoma brucei brucei) (O15648 whole entry, looked up): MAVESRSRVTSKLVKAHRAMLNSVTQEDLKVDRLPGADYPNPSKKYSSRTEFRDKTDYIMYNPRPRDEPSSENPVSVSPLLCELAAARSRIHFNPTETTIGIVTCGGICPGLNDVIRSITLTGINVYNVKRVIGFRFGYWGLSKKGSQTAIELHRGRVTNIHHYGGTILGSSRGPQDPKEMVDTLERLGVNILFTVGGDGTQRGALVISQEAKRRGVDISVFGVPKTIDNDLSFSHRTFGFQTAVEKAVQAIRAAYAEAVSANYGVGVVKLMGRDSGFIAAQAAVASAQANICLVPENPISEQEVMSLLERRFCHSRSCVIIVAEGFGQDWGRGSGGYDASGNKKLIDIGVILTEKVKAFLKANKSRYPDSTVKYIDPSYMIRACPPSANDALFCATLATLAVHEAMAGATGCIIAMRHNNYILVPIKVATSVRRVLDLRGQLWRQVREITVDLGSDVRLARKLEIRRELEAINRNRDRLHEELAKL
Summary of the method: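 Reaction: 0.1 M triethanolamine pH 8.0, 5 mM MgCl2, F6P 0.5 mM, ATP 0.1 mM, PFK 1.25 nM, 45 min RT. Read-out: ADP-Glo luminescence. Analysis: concentration-response fits, classed by r2 and efficacy.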

[13] = target: Estrogen receptor (Homo sapiens) (UniProt P03372); experiment: qHTS assay for small molecule antagonists of estrogen receptor alpha signaling (AID 588513; active = well fitted curve in the direction sought with a large enough effect in the signal ratio, with a control signal flat, not every such curve was filed as active; the % refers to the signal ratio)
Chain of Estrogen receptor (Homo sapiens) (P03372 whole entry, looked up): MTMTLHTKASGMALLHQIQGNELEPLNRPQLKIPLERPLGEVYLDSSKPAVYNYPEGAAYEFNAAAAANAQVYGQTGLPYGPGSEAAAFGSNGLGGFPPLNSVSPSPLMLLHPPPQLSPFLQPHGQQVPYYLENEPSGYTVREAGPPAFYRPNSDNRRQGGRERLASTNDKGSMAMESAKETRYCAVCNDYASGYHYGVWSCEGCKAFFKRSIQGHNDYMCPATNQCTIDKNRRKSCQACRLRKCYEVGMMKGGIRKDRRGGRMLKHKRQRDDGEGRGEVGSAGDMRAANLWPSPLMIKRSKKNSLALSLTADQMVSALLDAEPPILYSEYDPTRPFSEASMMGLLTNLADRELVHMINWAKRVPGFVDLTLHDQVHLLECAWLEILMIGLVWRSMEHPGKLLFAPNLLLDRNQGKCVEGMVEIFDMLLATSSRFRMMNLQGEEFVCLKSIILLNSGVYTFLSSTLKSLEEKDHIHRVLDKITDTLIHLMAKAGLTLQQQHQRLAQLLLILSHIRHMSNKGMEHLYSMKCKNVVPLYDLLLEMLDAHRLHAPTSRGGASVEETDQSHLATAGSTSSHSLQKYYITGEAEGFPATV
Summary of the method: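 Antagonist-mode qHTS in ER-alpha-UAS-bla HEK 293 cells: compound titration, 0.5nM estradiol for 18 h, CCF4 fluorescence, Hill-derived IC50.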

[14] = Nrf2 qHTS screen for inhibitors: Validation (AID 493153; active = well fitted inhibition curve with a large enough effect in the main read-out, with a control signal flat, not every such curve was filed as active); settings: viability change: measured here: cytotoxicity max response
Summary of the method: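 A549 ARE_Fluc, 5% FBS OPTI-MEM; cpd titration, 18-24 h, 37°C/5% CO2. Read 1: CellTiter-Fluor (Ex 405/Em 525), cytotox. Read 2: luciferase lum, Nrf2 activity.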

[15] = Inducers of the Endoplasmic Reticulum Stress Response (ERSR) in human glioma: Validation (AID 504836)
Summary of the method: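 Stably transfected U87-MG human glioma cells carrying a GRP78-based luminescent sensor were seeded at 1000 cells/well, pin-dosed with compounds and incubated 16 h. Luciferase reagent was then added, and end-point luminescence was read after 10 min at room temperature.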

With O=C(CCCN1CCC2(CC1)C(=O)NCN2c1ccccc1)c1ccc(F)cc1 the outcome [1] was “inactive”, the outcome [2] was “inactive” and the outcome [3] was “inactive”. For the same compound, the outcome [4] was “inactive”, the outcome [5] was “inactive” and the outcome [6] was “inactive”. The outcome [7] was “inactive”, the outcome [8] was “inactive” and the Potency [9] was “inactive”. For the same compound, the outcome [10] was “inactive” and the outcome [11] was “inactive”.

For Cc1nnc2n1-c1ccc(Cl)cc1C(c1ccccc1)=NC2, the outcome [12] was “inactive” and the Potency [9] was “inactive”.

With O=C1CN=C(c2ccccc2)c2cc([N+](=O)[O-])ccc2N1 the outcome [12] was “inactive” and the Potency [9] was “inactive”.

With C=CCN1C[C@H](C)N([C@H](c2ccc(C(=O)N(CC)CC)cc2)c2cccc(OC)c2)C[C@H]1C the outcome [12] was “inactive”, the Potency [9] was “inactive” and the outcome [11] was “inactive”.

For O=C1Nc2ccc(Cl)cc2C(c2ccccc2Cl)=NC1O (stereo not given), the outcome [12] was “inactive” and the Potency [9] was “inactive”.

With Nc1ccc([As](=O)(O)O)cc1 the outcome [12] was “inactive” and the Potency [9] was “inactive”.

In the case of O=C1c2ccccc2C(=O)C1C(=O)C(c1ccccc1)c1ccccc1, the outcome [12] is reported as “inactive” and the Potency [9] is reported as 31.6 µM (active).

With CN1C[C@H](C(=O)N[C@]2(C)O[C@@]3(O)[C@@H]4CCCN4C(=O)[C@H](Cc4ccccc4)N3C2=O)C=C2c3cccc4[nH]cc(c34)C[C@H]21 the outcome [12] was “inactive” and the outcome [13] was “inactive”.

With O=C1c2ccccc2C(=O)c2ccccc21 the outcome [12] was “inactive” and the Potency [9] was “inactive”.

For CN1CCC(O)(c2ccc(F)cc2)C(C(=O)c2ccc(F)cc2)C1 (stereo not given), the outcome [12] was “inactive” and the Potency [9] was “inactive”.

With COC1CC(=C(c2cccs2)c2cccs2)C[N+](C)(C)C1 (stereo not given) the outcome [12] was “inactive” and the Potency [9] was “inactive”.

For Nc1ccccc1C(=O)O, the outcome [12] was “inactive”, the Potency [9] was “inactive” and the outcome [13] was “inactive”.

For O=C1Nc2ccc(Cl)cc2C(c2ccccc2)=NC1O (stereo not given), the outcome [12] was “inactive” and the Potency [9] was “inactive”.

With COC(=O)C(c1ccccc1)C1CCCCN1 (stereo not given) the outcome [12] was “inactive” and the Potency [9] was “inactive”.

With CC(C)(C)NCC(O)c1cc(Cl)c(N)c(C(F)(F)F)c1 (stereo not given) the outcome [12] was “inactive” and the Potency [9] was “inactive”.

With CN1C(=O)COc2c(C(=O)NC3CN4CCC3CC4)cc(Cl)cc21 (stereo not given) the outcome [12] was “inactive” and the Potency [9] was “inactive”.

In the case of NC(=O)c1cc([N+](=O)[O-])cc([N+](=O)[O-])c1, the outcome [12] is reported as “inactive” and the Potency [9] is reported as “inactive”.

For Oc1ccc(Cl)cc1, the outcome [12] was “inactive” and the Potency [9] was “inactive”.

For COP(=S)(OC)Oc1ccc(S(=O)(=O)N(C)C)cc1, the outcome [12] was “inactive” and the Potency [9] was “inactive”.

With Clc1ccc(C(c2ccc(Cl)cc2)C(Cl)(Cl)Cl)cc1 the outcome [12] was “inactive” and the Potency [9] was “inactive”.

In the case of CC(C)NC(C)C, the outcome [12] is reported as “inactive”, the Potency [9] is reported as “inactive” and the outcome [13] is reported as “inactive”.

For NC(=O)CS(=O)C(c1ccccc1)c1ccccc1 (stereo not given), the outcome [12] was “inactive” and the Potency [9] was “inactive”.

In the case of CN1C(=O)CC(=O)N(c2ccccc2)c2cc(Cl)ccc21, the outcome [12] is reported as “inactive” and the Potency [9] is reported as “inactive”.

In the case of CN=C(NC#N)NCCSCc1nc[nH]c1C, the outcome [14] is reported as “inactive”, the viability change [14] is reported as 0.983% and the outcome [15] is reported as “inactive”.

For NCCS(=O)(=O)O, the outcome [15] was “inactive”.

For CN1C(=O)C(O)N=C(c2ccccc2)c2cc(Cl)ccc21 (stereo not given), the outcome [12] was “inactive” and the Potency [9] was “inactive”.

In the case of COP(=S)(OC)Oc1ccc(SC)c(C)c1, the outcome [12] is reported as “inactive”, the Potency [9] is reported as “inactive” and the outcome [13] is reported as “inactive”.

For Cc1nnc2n1-c1ccc(Cl)cc1C(c1ccccc1Cl)=NC2, the outcome [12] was “inactive” and the Potency [9] was “inactive”.

For C[C@]12CC[C@@H]3c4ccc(OC(=O)N(CCCl)CCCl)cc4CC[C@H]3[C@@H]1CC[C@@H]2O, the outcome [12] was “inactive” and the Potency [9] was 50.1 µM (active).

In the case of COc1ccc2c(c1)C13CCCC[C@@H]1C(C2)N(C)CC3 (stereo not given in full), the outcome [12] is reported as “inactive” and the Potency [9] is reported as “inactive”.

In the case of CCC(C)(C)c1ccc(O)cc1, the outcome [12] is reported as “inactive” and the outcome [13] is reported as “inactive”.

With COc1cccc([C@@]2(O)CCCC[C@@H]2CN(C)C)c1 the outcome [12] was “inactive” and the Potency [9] was “inactive”.

For Clc1cccc(SC2CCNCC2)n1, the outcome [12] was “inactive”, the Potency [9] was “inactive” and the outcome [11] was “inactive”.

With CC(=O)N1CCN(c2ccc(OC[C@H]3CO[C@](Cn4ccnc4)(c4ccc(Cl)cc4Cl)O3)cc2)CC1 the outcome [2] was “inactive”, the outcome [15] was “inactive” and the Potency [9] was “inactive”.

With CNC(C)(C)Cc1ccccc1 the outcome [12] was “inactive” and the Potency [9] was “inactive”.
